The results in this text go back to PubChem BioAssay AID463173 (ICCB-Longwood Screening Facility, Harvard Medical School, 2010).

Among all 52,000 compounds or so, about 1,700 (3.3%) were called active. What follows is part of a selection rich in actives, with near analogues and random picks from the rest. Values without a mark were called inactive. Cut-off read from the data, not from the text of the source: active = survival mostly below about 52% (no sharp cut-off); inactive = mostly above about 56%.

In the experiment the test system is Wild type. Nature of the experiment: S. aureus survival, RN4220 and DeltatarO strains – OD600, teichoic acid synthesis inhibitors, primary screen (AID 463173). Particulars: S. aureus RN4220 wild type/DeltatarO growth, OD600, 18 h, hits give low values, screened at 18.75 µg/mL (by protocol).
Turning to `O=C(CCn1nc(-c2ccccc2)c2ccccc2c1=O)Nc1ccccc1`, the survival was 86%.

With `O=S(=O)(c1ccc(Cl)cc1)c1nc(-c2ccco2)oc1SCc1ccc(F)cc1`, the survival is 73%.

Regarding `CCNc1c(NC(=O)c2ccccc2OCC)c(=O)oc2ccccc12`, the survival is 90%.

`CCCSc1ncc(Cl)c(C(=O)Nc2scc(-c3ccc(C)cc3)c2C(=O)OCC)n1`: the survival was 87%.

For `Cc1nc2nc(NCc3ccc(Br)cc3)[nH]n2c(=O)c1Cc1ccccc1`, the survival was 63%.

Take `COc1ccccc1C(=O)NCCSc1c(C)[nH]c2ccccc12`: the survival is 52%.

As to `Cc1cc(=O)n(Cc2c(F)cccc2Cl)c2c1c(C)nn2C`, the survival is 71%.

As to `COc1cccc(-c2cc(C(F)(F)F)nc(-n3nc(C)c(Br)c3C)n2)c1`, the survival was 80%.

As for `CNC(=O)c1c(NC(=O)c2ccc(S(=O)(=O)N3CCC(C)CC3)cc2)sc2c1CCC2`, the survival was 129%.

With `CCOc1ccc(NC(=O)C(CC(C)C)N2Cc3ccccc3C2=O)cc1` (stereo not given), the survival is 134%.

Regarding `N#CCCSCc1ccc(C(=O)O)o1`, the survival was 107%.

For `CCOc1ccc(NC(=O)Cn2cc(C(=O)c3ccc(C)c(C)c3)c(=O)c3cc(F)ccc32)cc1`, the survival was 89%.

In the case of `CCCCSCCCNC(=O)c1cc(-c2cccnc2)nc2ccc(S(=O)(=O)N3CCC(C)CC3)cc12`, the survival was 89%.

`Cc1ccc(C(=O)COC(=O)c2cc(-c3ccc(Cl)cc3)nc3ccccc23)cc1`: the survival was 117%.

Take `CCOc1ccc(-n2nc(CO)c(C(=O)NCC(C)O)n2)cc1` (stereo not given): the survival is 81%.

`CCN(CC)c1cc2c(cc1F)c(=O)c(S(=O)(=O)c1cccc(C)c1)cn2C`: the survival is 112%.

Regarding `O=C(NCCCc1ccccc1)c1nn(-c2ccccc2F)nc1CO`, the survival is 89%.

`CC1CCN(c2nc3ccc(C(=O)N4CCN(c5ccccc5)CC4)cc3s2)CC1`: the survival was 64%.

For the molecule `COc1ccc(-c2cc(C(F)(F)F)c(C#N)c(SCC(=O)Nc3cccc(C)c3)n2)cc1`, the survival is 74%.

Take `Clc1ccc(OCc2nc3ccccc3n2Cc2ccccc2)c(Cl)c1`: the survival was 7% (active).

Take `O=c1c(S(=O)(=O)c2ccccc2)cn(Cc2ccc(F)cc2)c2cc(N3CCCCC3)c(F)cc12`: the survival was 74%.

Consider `Cc1ccc(-c2nc3cc(C(C)C)ccc3o2)cc1NC(=O)c1cc2ccccc2o1`, for which the survival is 11% (active).

Turning to `CC(=O)Nc1c(C)nn(-c2ccccc2)c1N1CCC(C(=O)NCc2ccc(Cl)cc2)CC1`, the survival is 81%.

As for `Cn1c(C(=O)NCc2ccc(F)cc2)cc2cc(S(=O)(=O)N3CCCCC3)ccc21`, the survival was 131%.

As to `N#Cc1ccc(OC(=O)c2cc(-c3ccc4c(c3)OCCO4)on2)cc1`, the survival was 117%.

As to `CC(C)(C)OC(=O)N1CCC(c2nnc(SCc3ccccc3Cl)o2)CC1`, the survival is -2% (active).

Consider `COc1ccc(C(=O)Nc2cccc(C(=O)OCc3cc(=O)n4nc(C5CC5)sc4n3)c2)cc1`, for which the survival is 111%.

For `CC(C)OCCCn1c(=O)c2ccccc2n2c(-c3cc(Cl)ccc3O)nnc12`, the survival is 94%.

On to `CCCCN(CCCNC(=O)c1c(C)oc2nc[nH]c(=O)c12)Cc1ccccc1`, for which the survival is 71%.

For `Cc1nn(C)c(C)c1NC(=O)CSc1nccc(-c2ccc(Cl)cc2)n1`, the survival was 100%.

Consider `O=C(Nc1cccc(Cl)c1)C1CCCN(c2ncnc3c2nc2n3CCCCC2)C1` (stereo not given), for which the survival was 36%.

With `COC(=O)c1cccc(S(=O)(=O)N2CCC(NC(=O)Nc3cccc(F)c3)CC2)c1`, the survival was 110%.

As to `CCN(CC)Cc1cc(C(=O)O)oc1C(C)(C)C`, the survival is 106%.

With `Cc1ccccc1C(=O)Nc1cccc(C(=O)OCc2cc(=O)n3c(C)csc3n2)c1`, the survival is 76%.

As for `Cc1ccc2oc(-c3ccc(NC(=O)c4cccc(F)c4)c(C)c3)nc2c1`, the survival was 100%.

With `Cc1ccc2ncc(C(=O)NCc3ccccc3Cl)c(=O)n2c1`, the survival is 93%.

As to `CC(C)c1ccc(S(=O)(=O)Nc2ccc(O)c(Sc3nc4ccccc4s3)c2)cc1`, the survival is 0% (active).

`O=C1CCCc2c1cc(C(=O)Nc1ccc(Cl)cn1)c(=O)n2-c1ccccc1`: the survival was 110%.

On to `CN(C)c1ccc(C(CNS(=O)(=O)c2ccc(F)cc2)N2CCc3ccccc32)cc1` (stereo not given), for which the survival was 0% (active).

For the molecule `CCOc1ccc(-c2cc(NC(=O)Nc3ccc(Cl)cc3)c(C(=O)OC)s2)cc1`, the survival is 88%.

With `Cc1ccc(Cn2cc(S(=O)(=O)c3cccc(C)c3)c(=O)c3cc(F)c(N4CCOCC4)cc32)cc1`, the survival was 82%.

As to `COc1cccc(/C=N/NC(=O)COc2c(C)cccc2C)c1O`, the survival was 113%.

On to `O=C(Cn1cc(S(=O)(=O)c2ccccc2)c(=O)c2cc3c(cc21)OCO3)Nc1ccc(Cl)cc1`, for which the survival is 65%.

With `Cc1ccc(CNC(=O)Cn2ncc3c([nH]c4ccc(C)cc43)c2=O)cc1`, the survival is 79%.

For the molecule `Cc1ccnc(NC(c2cccc(O)c2)c2ccc3ccc(C)nc3c2O)c1` (stereo not given), the survival is 74%.

For the molecule `O=C(CC(c1cccs1)N1Cc2ccccc2C1=O)Nc1ccc(Cl)cc1` (stereo not given), the survival was 129%.

`COc1ccc(NC(=O)c2c(NC(=O)C(F)(F)F)sc3c2CCCCC3)cc1`: the survival is -1% (active).

Consider `CN(Cc1ccccc1)C(=O)c1cc(-c2cccc(Cl)c2)on1`, for which the survival was -15% (active).

Consider `Cc1cccc(-n2c(-c3ccco3)nc3c(cnn3-c3ccccc3C)c2=O)c1`, for which the survival is 132%.

With `CC1CCN(C(=O)c2cccc(Cl)c2)CC1`, the survival is 112%.

In the case of `Cc1cc(C(=O)Nc2cccc(C(F)(F)F)c2)c2c(C)nn(-c3cccc(F)c3)c2n1`, the survival was -1% (active).

As to `COc1ccc(Cl)cc1NC(=O)Cn1nc(C(F)(F)F)c2c1CCCC2`, the survival was 9% (active).

Take `N#C/C(=C\c1ccccc1)C(=O)Nc1sc2c(c1C(N)=O)CCC2`: the survival was 75%.

Turning to `Cc1ccc(C)c(CSc2nnc3[nH]c(=O)cc(-c4ccccc4)n23)c1`, the survival is 86%.

Regarding `CCCCSc1nc(-c2cccc(OC)c2)nc2c1Cc1c(CO)cnc(C)c1O2`, the survival was 86%.

As for `COC(=O)c1sccc1S(=O)(=O)N(CC(=O)Nc1cccc(C)c1C)c1ccc(C)c(C)c1`, the survival is 69%.

As for `O=S(=O)(NCCc1cn2ccsc2n1)c1ccc(Cl)cc1`, the survival is 129%.

Regarding `Cc1ccccc1NS(=O)(=O)c1ccc2[nH]cc(C(=O)NC3CCCCC3)c(=O)c2c1`, the survival was 80%.

As to `Cc1ccc(CNC(=O)Cn2c(=O)ccc3cc(S(=O)(=O)N4CCC(C)CC4)ccc32)cc1`, the survival was 10% (active).

As for `CCOc1ccc(-n2c(=O)c3c(C)c(C)sc3n(CC(=O)C(C)(C)C)c2=O)cc1`, the survival is 125%.

On to `COc1ccc(-c2cc(C(=O)Oc3ccccc3)c3cc(C)ccc3n2)cc1`, for which the survival is 11%.

For the molecule `COc1cc(C(c2nnnn2Cc2ccco2)N2CCN(C3CCCC3)CC2)cc(OC)c1OC` (stereo not given), the survival is 107%.

For the molecule `Cc1ccc(S(=O)(=O)Nc2cc3c(cc2N2CCOCC2)n(C)c(=O)n3C)cc1`, the survival was 80%.

In the case of `Clc1ccc(C(c2ccccc2)c2c[nH]c3ccccc23)s1` (stereo not given), the survival was 4% (active).

As to `CCCCN(C)CC(O)Cn1cc(/C=C/C(=O)c2ccc(OCC)cc2)c2ccccc21` (stereo not given), the survival was 21% (active).

Turning to `Cc1ccc(-n2c(SCC(=O)N3CCC(C)CC3)nc3c([nH]c4ccccc43)c2=O)cc1`, the survival is -6% (active).

Regarding `Cc1ccccc1C(=O)Oc1c(Sc2ccccc2)c(C)nn1C(C)(C)C`, the survival was 50%.

Consider `Cc1ccc(C(=O)COC(=O)CCC(=O)Nc2ccc(Oc3ccccc3)cc2)cc1`, for which the survival was 90%.

As for `CN(C(=O)CSc1nc2ccccc2n1Cc1cccc(C(F)(F)F)c1)c1ccccc1`, the survival is 87%.

`O=C(Nc1ccc(NC(=O)c2cc3ccccc3o2)cc1)c1ccccc1`: the survival is 80%.

As to `Cc1ccc(SCc2nc(-c3ccc(C(=O)Nc4cc(C)ccc4C)cc3)oc2C)cc1`, the survival is 129%.

Regarding `COc1ccccc1-c1cc(C(=O)N2CCN(c3ccccc3)CC2)no1`, the survival was -10% (active).

For `Cc1ccc(C)c(N2CCN(CCCNC(=O)c3ccc4nc(N5CCC(C)CC5)sc4c3)CC2)c1`, the survival was 1% (active).

In the case of `COC(=O)c1sccc1S(=O)(=O)N1CCN(c2cccc(C)c2C)CC1`, the survival was 67%.

`Cc1ccc(CNC(=O)CCCN2C(=O)CCn3nc(-c4cn(C)c5ccccc45)cc32)cc1`: the survival is 76%.

In the case of `CCC(C)NC(=O)Cn1c(=O)n(-c2ccc(OC)c(OC)c2)c(=O)c2ccccc21` (stereo not given), the survival is 87%.

As for `CCOC(=O)c1cc(-c2ccccc2)n(CCC(=O)NCCc2ccc(C)cc2)c1C`, the survival is 73%.

With `COc1cccc(CNC(=O)Cc2c(C(=O)O)c(C)cn2C)c1`, the survival is 0% (active).

For `CCN1CCN(c2cc(C)c3cc(NC(=O)c4cccc(Cl)c4)ccc3n2)CC1`, the survival was 57%.

Turning to `Cc1ccc(C(=O)NCC(c2ccco2)S(=O)(=O)c2cccs2)cc1C` (stereo not given), the survival is 99%.

For `Cn1c(=O)c2c(-c3ccc(Cl)cc3)ccnc2n(C)c1=O`, the survival was 68%.

For the molecule `O=C(c1ccc2c(Cl)c3c(nc2c1)CCCC3)N1CCN(c2ccccc2)CC1`, the survival is 0% (active).

On to `Cc1c(C(=O)Nc2cccc(-c3nc4ccccc4s3)c2)oc2ccccc12`, for which the survival was 98%.

In the case of `Cc1ccc(NCC(=O)N=Nc2c(O)[nH]c3ccccc23)cc1`, the survival was 114%.

For `CC(=O)Nc1c(C)nn(-c2ccccc2)c1N1CCC(C(=O)NCc2ccc(F)cc2)CC1`, the survival was -3% (active).

Consider `CCCNC(=O)c1cnc2c(-c3ccc(OCC)c(OCC)c3)c(C)nn2c1-c1ccccc1`, for which the survival is 76%.

Regarding `Cc1ccc2cccc(NC(=O)COc3ccccc3Cl)c2n1`, the survival is 134%.

With `COC(=O)c1scc(-c2ccc(C)cc2)c1S(=O)(=O)N1CCN(c2ccc(F)cc2)CC1`, the survival was -6% (active).

In the case of `Cc1cc(C)cc(OCc2cc(=O)n3c(-c4ccccc4)csc3n2)c1`, the survival is 88%.

Turning to `Cc1cccc(-c2nc(Cn3c(=O)cc(-c4ccccc4)c4c(C)nn(C)c43)c(C)o2)c1`, the survival is -6% (active).

For `Cc1noc(C)c1S(=O)(=O)N1CCC(C(=O)N2CCN(c3ccccc3)CC2)CC1`, the survival is 128%.

`COc1cc(NS(=O)(=O)c2c(C)nc3sc(C)c(C)n3c2=O)cc(OC)c1`: the survival was 90%.

In the case of `CC(C)CCNc1ncnc2c1nnn2Cc1ccccc1`, the survival is 111%.

As for `COc1cc(NC(=O)CSc2ncc(S(=O)(=O)c3ccc(Br)cc3)c(=O)[nH]2)cc(OC)c1`, the survival is 84%.

Consider `CCOC(=O)c1cnc2c(C)cc(C)cc2c1NCCc1ccc(OC)c(OC)c1`, for which the survival was 75%.
